Experimental data taken from the supplement of paper PMC7411640.
Counter-ions that a name gives are not always drawn.

System: MDA-MB-468
Assay: phospho-S6 immunofluorescence (DAPI-normalised), per-plate z-score; higher = higher phospho-S6 signal (less pathway suppression)
Settings: 24 h
Procedure: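 GPCR-targeted compound library (MedChemExpress HY-L006) tested on MDA-MB-468 PTEN-null TNBC cells in 384-well plates at 0.1, 1 or 10 uM, combined with vehicle, GDC0941 450 nM or lapatinib 1 uM, for 24 h. Phospho-S6 (S240/244) immunofluorescence normalised to DAPI and expressed as a per-plate z-score; values are the mean of biological triplicates.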

| Compound | phospho-S6 immunofluorescence (z-score) (co-treatment: GDC0941 450 nM) | phospho-S6 immunofluorescence (z-score) (co-treatment: lapatinib 1 uM) | phospho-S6 immunofluorescence (z-score) (co-treatment: vehicle) |
| --- | --- | --- | --- |
| O=C(NCC(=O)N1CC[C@H](N[C@H]2CC[C@@](O)(c3ccc(-c4ncccn4)cn3)CC2)C1)c1cccc(C(F)(F)F)c1 (compound 10 µM) | -0.86 | -0.77 | 0.76 |
| O=C(CN1C(=O)C2(CCCC2)NC[C@H]1c1cc(F)cc(F)c1)Nc1ccc2c(c1)C[C@@]1(C2)C(=O)Nc2ncccc21 [MK-3207 (Hydrochloride)] (compound 10 µM) | -0.51 | -0.06 | -0.48 |
| C[C@]12C=CC(=O)C=C1CC[C@@H]1[C@@H]2C(=O)C[C@@]2(C)[C@H]1CC[C@]2(O)C(=O)CO [Prednisone] (compound 10 µM) | 0.55 | 1.24 | 0.94 |
| CS(=O)(=O)c1cc(F)cc2c3c(n(Cc4ccc(Cl)cc4)c12)[C@@H](CC(=O)O)CC3 [Laropiprant] (compound 10 µM) | 0.48 | 0.81 | 0.75 |
| COc1ccc(N2CCOCC2)c2sc(NC(=O)N3CCC(C)(O)CC3)nc12 [Tozadenant] (compound 10 µM) | 0.02 | 0.77 | 0.82 |
| O=C(O)CCc1ccc(NCc2cccc(Oc3ccccc3)c2)cc1 (compound 10 µM) | -0.04 | 0.32 | 1.24 |
| CC(C)C[C@H](NC(=O)[C@@H](COC(C)(C)C)NC(=O)[C@H](Cc1ccc(O)cc1)NC(=O)[C@H](CO)NC(=O)[C@H](Cc1c[nH]c2ccccc12)NC(=O)[C@H](Cc1cnc[nH]1)NC(=O)[C@@H]1CCC(=O)N1)C(=O)N[C@@H](CCCNC(=N)N)C(=O)N1CCC[C@H]1C(=O)NNC(N)=O [Goserelin (acetate)] (compound 10 µM) | -1.26 | 0.37 | 0.21 |
| CCNC1(C(N)=O)CCN(c2ncnc3c2nc(-c2ccccc2Cl)n3-c2ccc(Cl)cc2)CC1 [Otenabant] (compound 10 µM) | -1.75 | -2.03 | -0.02 |
| COCCOc1ccc(N2CCN(CCn3ncc4c3nc(N)n3nc(-c5ccco5)nc43)CC2)cc1 [Preladenant] (compound 10 µM) | -0.66 | 0.79 | 0.97 |
| CCc1c(C)[nH]c2c1C(=O)C(CN1CCOCC1)CC2 (configuration not stated) [Molindone (hydrochloride)] (compound 10 µM) | -0.5 | 0.28 | 0.19 |
| CN1C2CCCC1CC(NC(=O)c1nn(C)c3ccccc13)C2 (configuration not stated) [Granisetron (Hydrochloride)] (compound 10 µM) | 1.08 | 0.62 | -0.01 |
| O=C(Nc1ccc(Cl)cc1CN1C(=O)c2ccccc2C1=O)c1ccccc1O (compound 10 µM) | -1.83 | -0.3 | -0.57 |
| CCCCC[C@H](O)/C=C/[C@H]1[C@H](O)CC(=O)[C@@H]1C/C=C\CCCC(=O)O [Prostaglandin E2] (compound 10 µM) | -0.11 | 1.46 | -0.52 |
| CN1CCC(=C2c3ccccc3C=Cc3ccccc32)CC1 [Cyproheptadine (hydrochloride)] (compound 10 µM) | -0.64 | -1.26 | 0.16 |
| CCCC(=O)Nc1ccc(OCC(O)CNC(C)C)c(C(C)=O)c1 (configuration not stated) [Acebutolol (hydrochloride)] (compound 10 µM) | 1.02 | 0.15 | -0.08 |
| CCOc1nc2cccc(C(=O)O)c2n1Cc1ccc(-c2ccccc2-c2noc(=O)[nH]2)cc1 [Azilsartan] (compound 10 µM) | -0.76 | 0.26 | -0.54 |
| Clc1ccccc1CN1CCc2sccc2C1 [Ticlopidine (hydrochloride)] (compound 10 µM) | -1.14 | -0.33 | -0.63 |
| COc1cccc(CCc2ccccc2OCC(CN(C)C)OC(=O)CCC(=O)O)c1 (configuration not stated) [Sarpogrelate (hydrochloride)] (compound 10 µM) | 0.63 | -0.51 | -0.15 |
| C[C@@H](O[C@H]1OCCN(Cc2nn(P(=O)(O)O)c(=O)[nH]2)[C@H]1c1ccc(F)cc1)c1cc(C(F)(F)F)cc(C(F)(F)F)c1 [Fosaprepitant (dimeglumine)] (compound 10 µM) | -2.28 | -0.65 | 0.39 |
| c1ccc(CC2=NCCN2)cc1 [Tolazoline (hydrochloride)] (compound 10 µM) | 1.08 | 0.41 | 0.92 |
| C[C@H]1C[C@H]2[C@@H]3CCC4=CC(=O)C=C[C@]4(C)[C@H]3C(=O)C[C@]2(C)[C@@]1(O)C(=O)CO [Meprednisone] (compound 10 µM) | 0.11 | -0.5 | -0.52 |
| Clc1ccc(CCCOCCCN2CCCCC2)cc1 [Pitolisant (hydrochloride)] (compound 10 µM) | 0.75 | -0.69 | -0.12 |
| CN1[C@@H]2CC[C@H]1C[C@@H](OC(c1ccccc1)c1ccccc1)C2 [Benztropine (mesylate)] (compound 10 µM) | 1.67 | -1.69 | 0.29 |
| CN(C)CCCN1c2ccccc2Sc2ccccc21 [Promazine (hydrochloride)] (compound 10 µM) | -0.07 | -1.25 | 0.4 |
| CC(C)NCC(O)c1ccc(NS(C)(=O)=O)cc1 (configuration not stated) [Sotalol (hydrochloride)] (compound 10 µM) | 1.31 | 1.24 | 0.37 |
| CN1CCN(c2cc(-c3ccccc3)nc(N)n2)CC1 (compound 10 µM) | 0.39 | 0.06 | 1.14 |
| Brc1c(NC2=NCCN2)ccc2nccnc12 [UK 14,304 (tartrate)] (compound 10 µM) | 0.91 | 1.2 | 0.14 |
| O=C1NCC2(CCN(CCc3ccccc3)CC2)O1 [Fenspiride (Hydrochloride)] (compound 10 µM) | 0.59 | 0.67 | 1.01 |
| NCCc1ccc(O)c(O)c1 [Dopamine (hydrochloride)] (compound 10 µM) | 0.84 | 0.53 | 0.15 |
